PrPC TRFRET – cell surface PrPC inhibition, primary TR-FRET screen; inhibition, % at 13.8 µM; 370,000 compounds, 0.43% hits; P04156; TR-FRET read-out; AID 720596; in the data active = inhibition above about 24%; note: 0% = median of the test wells and 100% = reference compound wells
CCHF vOTU inh – blocks the CCHF virus ovarian tumor domain protease. CCHFV vOTU protease, Pep-AMC fluorescence. inhibition, % at 11.5 µM. 370,000 compounds, 0.55% hits; in the data active = inhibition above about 30%; note: 0% = vehicle wells with enzyme and 100% = no enzyme wells
DUSP3 inh – inhibitors of human VHR1 phosphatase (DUSP3) | inhibition, % at 13.3 µM | 290,000 compounds, 0.52% hits | recombinant VHR phosphatase, pNPP absorbance; in the data active = inhibition above about 50%
BH1578 lux ind – inducers of Vibrio cholerae quorum light production without autoinducers | V. cholerae BH1578 lux reporter, luminescence, 6 h | activation, % at 18.7 µM | 350,000 compounds, 0.16% hits; in the data active = activation mostly above about 9.7%, no sharp cut-off
PriA SSB inh – K. pneumoniae PriA-SSBct interaction inhibition. inhibition, % at 33 µM. 430,000 compounds, 0.6% hits. AID 1272365. AlphaScreen SSBct-PriA binding, biotinylated peptide; in the data active = inhibition mostly above about 37%, no sharp cut-off; inactive = mostly below about 20%;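 note: plate controls were negative control peptide for no effect and reference peptide for full effect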
TcdB inh – TcdB glycohydrolase inhibition. AID 652162. 350,000 compounds, 0.24% hits. inhibition, % at 9.99 µM. TcdB glycohydrolase enzymatic assay, plate reader. P18177; in the data active = inhibition above about 10%
* hit, by the source's call; i = inactive; nt = no result shown; + = active, no number; ! = not confirmed by another sample. This is a sample that favours compounds with a hit; in the whole collection about 1.5% have one here.

SMILES | PrPC TRFRET | CCHF vOTU inh | DUSP3 inh | BH1578 lux ind | PriA SSB inh | TcdB inh
CCCCn1c(NC(C)=O)c(C#N)c2nc3ccccc3nc21 | -3 | -128 | -9 | 0 | -8 | nt
Cc1ccc(CC(=O)Nc2nnc(-c3ccco3)o2)c(C)c1 | nt | nt | nt | nt | 41* | nt
Cn1cccc1C(CNC(=O)c1ccc2c(c1)OCO2)N1CCc2ccccc2C1 (stereo not drawn) | nt | nt | nt | nt | 13* | nt
CCOC(=O)N1CCC(c2cc(=O)n3[nH]c(-c4ccccc4)cc3n2)CC1 | -1 | -3 | 15 | 0 | 7 | 24*
CSc1ccc(CNC(=O)c2sccc2S(=O)(=O)N2CCN(c3ccccc3)CC2)cc1 | nt | nt | nt | nt | -3 | nt
Cn1c(CSCc2ccc(Cl)cc2)n[nH]c1=S | -2 | 3 | 52* | i | -1 | 3
Cc1cc(C)cc(OCC(=O)NCCOc2ccc(F)cc2)c1 | nt | nt | nt | nt | -12 | nt
COCC(=O)N1CC[C@H]2[C@@H]1c1cc(-c3ccc(OC)cc3)ccc1N(C)[C@H]2CO | nt | nt | nt | nt | nt | 14*
CCc1ccc(NC(=O)Nc2c[nH]c3ccccc23)cc1 | nt | nt | nt | nt | 38* | nt
COc1ccc(-c2ccc3c(c2)[C@H]2[C@H](CCN2C(=O)C2CC2)[C@H](CO)N3C)cc1 | nt | nt | nt | nt | nt | 0
Cc1onc(-c2ccccc2)c1C(=O)N/N=C/c1cn(C)c2ccccc12 | 7 | 3 | 22 | i | nt | 13*
Cc1ccc(-n2c(Cc3cccn3C)nnc2SCC(=O)Nc2ccc3c(c2)OCCO3)cc1 | nt | nt | nt | nt | 16 | nt
N#C/C(=C\c1ccc(N2CCOCC2)cc1)c1ccccc1 | 1 | 6 | -7 | 0 | -10 | nt
C[C@](O)(CCc1ccccc1)CNC(=O)NCc1cccc2ccccc12 | nt | nt | nt | nt | -1 | nt
Cc1cc(C)c(C#N)c(SCC(=O)Nc2nc(-c3ccccc3)ns2)n1 | nt | nt | nt | nt | -4 | nt
CCOC(=O)c1ccc(NC(=O)/C=C/c2ccc([N+](=O)[O-])s2)cc1 | nt | nt | nt | nt | 2 | nt
COC(=O)c1ccc2nc(NC(=O)c3ccc4c(c3)CCCC4)sc2c1 | nt | nt | nt | nt | -7 | nt
O=C(O)C1Nc2ccc(Br)cc2C2C=CCC12 (stereo not drawn) | nt | nt | 37 | 0 | 3 | nt
Oc1ccc(CNc2ccc(F)cc2)c2cccnc12 | -3 | 10 | 28 | 1 | 78* | nt
CCOc1ccccc1NC(=O)CSc1nccn1-c1ccc(C(=O)NCc2cccs2)cc1 | nt | nt | nt | nt | 40* | nt
CC(C)(C)N1C(=O)c2ccc(C(=O)Nc3ccc(O)cc3)cc2C1=O | 16 | 5 | 1 | i | -3 | 22*
CN(C(=O)c1ccc2c(=O)n3c(nc2c1)CCCCC3)c1ccccc1 | -3 | 4 | 53* | i | -17 | nt
Cc1cc(NC(=O)CSc2nc3sc4c(c3c(=O)n2-c2ccccc2)CCCC4)no1 | nt | nt | nt | nt | -2 | nt
CCOc1ccc2ncc(C#N)c(Nc3cccc(SC)c3)c2c1 | nt | nt | nt | nt | 1 | nt
Cc1cc(C)cc(NC2=C(N)C(=O)c3ccccc3C2=O)c1 | nt | nt | -3 | -1 | 54* | 1
SMILES | PrPC TRFRET | CCHF vOTU inh | DUSP3 inh | BH1578 lux ind | PriA SSB inh | TcdB inh
C=CC[C@@H](CC(=O)N(CCO)Cc1ccccc1)C(=O)NC[C@@H](OC(=O)[C@@H](CC=C)CC(=O)OC(C)(C)C)c1ccccc1 | -3 | 9 | nt | 0 | 8 | 11*
O=C(OCc1cc(-c2cccs2)on1)c1cccs1 | nt | nt | nt | nt | -72 | nt
COC1(CNS(=O)(=O)CC23CCC(CC2=O)C3(C)C)CCSC1 (stereo not drawn) | nt | nt | nt | nt | 40* | nt
COc1ccc(C(=O)c2cnc3cc4c(cc3c2C)OCO4)cc1 | 2 | 16 | 12 | i | -5 | nt
Clc1ccc(C2=Nn3c(nnc3-c3n[nH]c4c3CCC4)SC2)cc1 | 2 | 13 | -1 | 5 | -19 | nt
O=C(C1CC(=O)N(c2ccc(Cl)cc2)C1)N1CCCC(c2nnc(-c3ccccc3F)s2)C1 (stereo not drawn) | nt | nt | nt | nt | -2 | nt
COc1cccc(Cn2c(=O)oc3ccccc32)c1 | 3 | 0 | 53* | i | -9 | -7
O=C(NN=C(Cc1ncc[nH]1)c1ccccc1)c1ccncc1 | nt | nt | nt | nt | 48* | nt
Cc1cccc(NC(=O)Cn2c(=O)n(Cc3ccco3)c(=N)c3c4c(sc32)COC(C)(C)C4)c1 | 4 | 12 | 52* | -1 | -2 | nt
Cc1ccc(NC(=O)C(C)(C)C)cc1N1CCCC1=O | nt | nt | nt | nt | -12 | nt
Cc1ccc(-c2[nH]c3ccccc3c2SCCNC(=O)c2c(-c3ccccc3Cl)noc2C)cc1 | nt | nt | nt | nt | -8 | nt
COc1cc(CN2CCCC(C(=O)N3CCc4ccccc4C3)C2)cc(OC)c1OC (stereo not drawn) | -5 | -7 | -3 | 0 | -6 | 2
O=C(Nc1nncs1)c1cc(Cl)ccn1 | nt | nt | nt | nt | 124* | nt
Cc1ccc(S(=O)(=O)N2CCOCC2)cc1C(=O)NCCCN1CCCC1=O | 0 | -3 | nt | 1 | nt | 11*
O=C(NCCN1CCOCC1)c1ccc(Cl)c(S(=O)(=O)N2CCCCCC2)c1 | 3 | 21 | 17 | 1 | -3 | nt
Cc1ccc2c(c1)sc(=NC(=O)c1ccc(S(=O)(=O)N(CCC#N)CCC#N)cc1)n2C | nt | nt | nt | nt | 6 | nt
Cc1ccc(OCC(=O)N2C3CCC2CC(S(=O)(=O)c2ccccc2)C3)cc1 (stereo not drawn) | nt | nt | nt | nt | 79* | nt
Cc1ccc(-c2cc3c(nn2)-c2ccccc2C3=O)cc1 | -9 | 25 | 21 | 0 | 5 | 0
Cn1c(=O)c2cc(NC(=O)NCc3ccc(F)cc3)ccc2n1Cc1cccc(C(F)(F)F)c1 | 17 | -61 | nt | 0 | nt | 1
COc1cccc(-n2ccnc2SCC(=O)Nc2ccccc2F)c1 | -2 | -13 | -6 | 0 | 33 | 0
Cc1ccc(-n2c(=O)[nH]c3c(C(N)=O)nc(-c4ccc(Cl)cc4Cl)nc32)cc1C | nt | nt | nt | nt | 6 | nt
Cc1ccc(C(=O)NC(=S)NNC(=O)CC#N)cc1 | -6 | -14 | 14 | 6 | -20 | 12*
O=C(Nc1ccc(F)c(Cl)c1)Nc1c[nH]c2ccccc12 | nt | nt | nt | nt | 54* | nt
O=C(c1cccc(C(F)(F)F)c1)N1CCC(c2nnc(-c3ccco3)s2)CC1 | nt | nt | nt | nt | -1 | nt
COc1ccc(SC[C@H](C)CN2CC[C@H](NC(=O)OCc3ccccc3)CCC2=O)cc1 | 7 | 4 | nt | -1 | -3 | 10*
SMILES | PrPC TRFRET | CCHF vOTU inh | DUSP3 inh | BH1578 lux ind | PriA SSB inh | TcdB inh
N#Cc1nc(COc2ccc(-c3ccccc3)cc2)oc1N1CCCC1 | nt | nt | nt | nt | 54* | nt
COc1cccc(NC(=O)CNC(=O)N2CC(=O)Nc3ccccc32)c1 | 2 | 9 | 57* | -3 | -9 | 3
COc1ccc(N2CC(NC(=O)Cc3ccc(OC)c(OC)c3)CC2=O)cc1 (stereo not drawn) | nt | nt | nt | nt | 9 | nt
CC(=O)OC(C)(C)/C=C/C(=O)C(C)(O)C1C(O)CC2(C)C3CC=C4C(CC(O)C(=O)C4(C)C)C3(C)C(=O)CC12C (stereo not drawn) | 34* | 3 | nt | i | -3 | 0
COc1ccc(Cl)cc1NC(=O)CN(C)C(=O)c1cc2c(s1)CCCC2 | 10 | 15 | nt | 1 | -13 | 12*
CNC(=O)c1nnsc1S(=O)c1ccc(Cl)cc1 (stereo not drawn) | 10 | 2 | 7 | 0 | 3 | -2
CN1C(=O)C(C)(C)c2cc(S(=O)(=O)N3CCCC3C(=O)NCc3ccc(F)cc3)ccc21 (stereo not drawn) | 4 | -7 | 2 | 0 | -12 | 1
